Results as given in PubChem BioAssay AID1851 (National Center for Advancing Translational Sciences (NCATS), 2009).
Screen size: about 16,000 compounds; about 5,800 (36%) were called active. Inconclusive results (about 23%) are left out. The list shows a part of the results. Values without a mark were called inactive. Calls come from the whole dose curve; as a rule, active = well fitted curve in the direction sought with a large enough effect; inconclusive = small, poorly fitted or top-dose-only effect, or effect the other way; inactive = no such curve, though single readings can be large or run the other way.

Target: Cytochrome P450 2C19 (Homo sapiens) (UniProt P33261)
Sequence (P33261 whole entry, looked up): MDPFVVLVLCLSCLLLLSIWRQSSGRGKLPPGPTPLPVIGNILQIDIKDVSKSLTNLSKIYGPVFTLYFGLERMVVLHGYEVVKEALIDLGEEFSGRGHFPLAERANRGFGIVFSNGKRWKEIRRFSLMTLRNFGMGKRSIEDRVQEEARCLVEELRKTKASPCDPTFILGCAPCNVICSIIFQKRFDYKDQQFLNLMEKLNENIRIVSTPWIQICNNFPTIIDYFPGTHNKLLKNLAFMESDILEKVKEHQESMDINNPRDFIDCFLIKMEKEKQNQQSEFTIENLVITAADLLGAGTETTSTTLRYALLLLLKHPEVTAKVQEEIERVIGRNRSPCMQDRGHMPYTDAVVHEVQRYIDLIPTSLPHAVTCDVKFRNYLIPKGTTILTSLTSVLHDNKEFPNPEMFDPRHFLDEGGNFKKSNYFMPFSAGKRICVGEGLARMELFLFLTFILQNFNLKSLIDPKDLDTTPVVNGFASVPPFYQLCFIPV
Assay: Cytochrome panel assay with activity outcomes
Conditions: recombinant CYP, pro-luciferin dealkylation, luminescence, p450-cyp2c19; series mostly up to 57.1 µM
% is set by controls: 0 for no effect and ±100 for the full control effect.

SMILES	activity, negative = inhibition	AC50
Cc1noc(C)c1C(=O)N1CCC2(CCN(Cc3ccccc3)CC2)CC1		inactive
OC[C@@H]1NC[C@@H](O)[C@H]1O		inactive
Cc1nc2cnc(N3CCN(C)CC3)nc2n(CCc2ccccc2)c1=O		5.01 µM (active)
c1ccc2c3c([nH]c2c1)[C@@H]1[C@H]2CC[C@H]([C@H]4CCCN[C@H]42)N1CC3		inactive
Cc1cccc(NC(=S)NNC(=O)c2csc3c2CCCC3)c1		10 µM (active)
CCC(C)NC(=O)CCS(=O)(=O)c1ccc(Br)s1 (centres undefined)		5.01 µM (active)
O=C(CN1CCN(c2ncccn2)CC1)NCCC1=CCCCC1		4.47 µM (active)
Cn1nccc1C(=O)Nc1ccc(Cl)cc1		31.6 µM (active)
O=C(/C=C/c1ccco1)NC(=S)Nc1ccc(N2CCOCC2)c(Cl)c1		11.2 µM (active)
O=C(c1cc(C(F)(F)F)cc(C(F)(F)F)c1)N1CCC2(CC1)CCN(c1ncccn1)CC2		inactive
COc1cccc(CNc2ccc(F)c(Cl)c2)c1O		3.16 µM (active)
CCN(C(=O)Cn1c(=O)oc2ccccc21)c1cccc(C(F)(F)F)c1		3.55 µM (active)
N[C@@H](C(=O)O)c1cc(O)ccc1Cl		inactive
COc1ccc(NC(=O)N2CC[C@@]3(CCCN(S(C)(=O)=O)C3)C2)cc1		inactive
CC(C)(C)CNCCO	7.05% [at 11.4 µM]	
CN(CCC(=O)O)S(=O)(=O)c1ccccc1	-21.5% [at 11.4 µM]	
CCC(=O)NC(NCC1CCCO1)C(Cl)(Cl)Cl (centres undefined)		inactive
NC(=O)NC(=O)CSc1nnc(-c2ccco2)n1Cc1ccccc1		inactive
c1ccc(CNc2ncncc2-c2ccc3c(c2)OCO3)cc1		0.501 µM (active)
CCc1sc(N(C(=O)Cc2ccccc2)c2cccc(F)c2)nc1-c1ccc(C)cc1		2.82 µM (active)
CC(/C=N/n1c(-c2cccnc2)n[nH]c1=S)=C\c1ccccc1		2.82 µM (active)
O=C1CCN(S(=O)(=O)c2ccccc2)N1		17.8 µM (active)
N#CC(c1ccccc1F)(c1ncc(C(F)(F)F)cc1Cl)N1CCOCC1 (centres undefined)		11.2 µM (active)
CC(C)CN1CCC2(CC1)CCN(C(=O)c1cccc(F)c1)CC2		inactive
COC(=O)CCCC(=O)O	37.5% [at 11.4 µM]	

SMILES	activity, negative = inhibition	AC50
COC(=O)Nc1nc2ccc(Sc3ccccc3)cc2[nH]1		inactive
Cc1cnc(CNc2ncncc2-c2ccc(C(=O)N(C)C)cc2)cn1		inactive
CCCCCCCCn1cc(C(C)=O)c(=O)[nH]c1=O		17.8 µM (active)
CCOC(=O)COc1c(OC)cc(Cl)cc1C1Nc2ccccc2C(=O)N1c1ccc(F)cc1 (centres undefined)		0.501 µM (active)
NC/C=C\C(=O)O		inactive
CCOCC(=O)Nc1cc(C(=O)Nc2cccc(C)c2C)ccc1Cl		inactive
N#Cc1ccc(CN2CCCC3(CCN(C(=O)c4cccc(F)c4)CC3)C2)cc1		inactive
Cn1cccc1C(=O)N1CCC[C@@]2(CCN(Cc3nccs3)C2)C1		inactive
CCCn1c(CC)nc([N+](=O)[O-])c1S(=O)(=O)c1ccccc1		14.1 µM (active)
CCOc1cc(CNCCO)c(Cl)cc1OCC(=O)NCCc1ccccc1		4.47 µM (active)
CC(C)n1nnnc1-c1cc(Cl)cc(Cl)c1		7.94 µM (active)
COc1ccccc1N1CCN(CCCCNC(=O)c2ccc3ccccc3c2)CC1		inactive
COc1ccc(OC)c(Nc2nc(-c3sc(NC(=O)c4ccccc4)nc3C)cs2)c1		6.31 µM (active)
CC(C)OC(=O)C1=C2SCC(=O)N2C(N)=C(C#N)C1		2.51 µM (active)
CCOC(=O)C1=C(O)/C(=C/c2cc(OC)c(OC)c(OC)c2)N=C1C		inactive
NC(Cc1ccccc1)=NCC(=O)O	18.2% [at 11.4 µM]	
CN(C)C(=O)c1ccc(-c2cncnc2Nc2ccccc2)cc1		inactive
Cc1ccccc1CSc1nsc(N)n1		11.2 µM (active)
Fc1ccc([C@H]2CCNC[C@H]2COc2ccc3c(c2)OCO3)cc1		inactive
COC(=O)/C=C\CCc1coc(/C=C\CNC(=O)OC)n1	31.7% [at 11.4 µM]	
O=C(Nc1cccc(-c2nc3ncccc3o2)c1)c1sc2cc(Cl)ccc2c1Cl		inactive
O=C(O)[C@@H]1[C@@H]2C[C@@H]3[C@@H](OC(=O)[C@@H]31)[C@H]2Br	-11.8% [at 11.4 µM]	
CC(=O)OCCCN1c2ccccc2Nc2nnc(-c3ccccc3)cc21		7.08 µM (active)
O=C(Nc1cccc(F)c1)N1CC[C@@]2(CCCN(C(=O)c3cnccn3)C2)C1		inactive
Cc1ccc(Cc2cnc(NC(=O)c3cccs3)s2)cc1		8.91 µM (active)

SMILES	activity, negative = inhibition	AC50
CSc1cccc(NC(=O)OC2CCCCCCCCCCC2)c1	-41.3% [at 11.4 µM]	
CC(C)NC[C@H](O)COc1cccc2ccccc12		inactive
NC(N)=NC(N)=Nc1ccccc1		25.1 µM (active)
COc1c(C)c2c(c(O)c1C/C=C(\C)CCC(=O)O)C(=O)OC2		inactive
O=C(O)CC(O)C(=O)O (centres undefined)		inactive
COc1ccc2cc3cc(C(=O)NCc4ccc5c(c4)OCO5)oc3nc2c1		10 µM (active)
CCNc1ccc(Br)cc(C(=O)/C=C/c2ccc3c(c2)OCO3)c1=O		3.98 µM (active)
Cc1ccc(N(C(C)C(=O)Nc2cc(Cl)ccc2Oc2ccccc2)S(C)(=O)=O)cc1 (centres undefined)		1.41 µM (active)
CCCCCC1=C2CNC(C)(C(=O)OC)C=C2C(C)C1=O (centres undefined)		20 µM (active)
CC(C)(C)c1ccc(O)c(CN(Cc2cc(C(C)(C)C)ccc2O)C2CCCCC2)c1		1.58 µM (active)
CCOc1ccc(NC(=O)c2oc3ccccc3c2NC(=O)CC)cc1		2.24 µM (active)
CNC(=O)/C=C1\NC(C)(C)Cc2c1ccc1ccccc21		2.51 µM (active)
CC(=O)c1ccc(-n2nnnc2SCC(=O)Nc2cccc(NC(=O)c3ccco3)c2)cc1		3.16 µM (active)
COc1ccc(CCN(C)CCc2ccc(OC)c(OC)c2)cc1OC		inactive
O=C1CC(c2cccc(F)c2)SC(N(c2ccccc2)c2ccccc2)=N1 (centres undefined)		5.01 µM (active)
COC(=O)C1=C(C)OC(N)=C(C#N)C1C1CCCCC1 (centres undefined)		0.562 µM (active)
CCOC(=O)C(C)Sc1ncc(OC)c(Sc2ccc(Cl)cc2)n1 (centres undefined)		3.55 µM (active)
Cc1cccc(-c2nc(CN3CCCC(C(=O)NC4CCCCC4)C3)c(C)o2)c1 (centres undefined)		22.4 µM (active)
CC(=O)N[C@@H]1CONC1=O	21.6% [at 11.4 µM]	
Cc1c(NC(C)C)c(=O)n(-c2ccccc2)n1C		inactive
O=C(CCn1c(=S)[nH]c2ccccc2c1=O)NCCCN1CCOCC1		inactive
COCCCNC(=O)C(=O)N/N=C/c1ccc(OCC(=O)Nc2cccc(Cl)c2C)c(OC)c1		31.6 µM (active)
COCCn1c(=O)c(CCc2ccccc2)nc2cnc(Oc3cccc(Cl)c3)nc21		15.8 µM (active)
O=C(NCC1CCCO1)C1c2ccccc2C(=O)N1Cc1ccc2c(c1)OCO2 (centres undefined)		inactive
Cc1ncc(COP(=O)(O)O)c(C)c1O	11.9% [at 11.4 µM]	

SMILES	activity, negative = inhibition	AC50
O=[N+]([O-])c1ccccc1N=Nc1c(O)[nH]c2ccc(S(=O)(=O)O)cc12	-23.2% [at 11.4 µM]	
CN1CCN(c2ncc3nc(-c4ccccc4)c(=O)n(Cc4cccs4)c3n2)CC1		inactive
O=C1C[C@H](c2ccccc2)[C@@H](c2ccc(Br)cc2)O1		0.398 µM (active)
CCOC(=O)c1nnn(-c2nonc2N)c1-c1ccc(C)cc1		1.58 µM (active)
c1ccc2c(CSCc3cccc4ccccc34)cccc2c1		0.126 µM (active)
CCCCOc1ccc(CC(=O)NO)cc1		inactive
Cn1c(=O)oc2cc(S(=O)(=O)NCCC(=O)N3CC=C(c4ccccc4)CC3)ccc21		6.31 µM (active)
Cc1ccc(S(=O)(=O)N[C@H](C(=O)N2CCC(C(=O)NCC(=O)O)CC2)C(C)C)cc1		inactive
C/C(CCN1CCc2nc(-c3ccccc3)c(-c3ccccc3)cc2C1)=N\O[C@@H](C)CN1CCCc2nc(C)c(C)cc21	-28.4% [at 11.4 µM]	
Clc1ccc(/C=N/c2c(-c3ccc(Cl)cc3)nc3n2CCS3)cc1		14.1 µM (active)
O=C(O)C1=CC(=C(c2ccc(O)c(C(=O)O)c2)c2ccc(O)c(C(=O)O)c2)C=CC1=O		25.1 µM (active)
O=C(c1ccco1)N1CCC[C@@]2(CCN(C(c3ccccc3)c3ccccc3)C2)C1		inactive
O=C(C1CCN(S(=O)(=O)c2cccc3nsnc23)CC1)N1CCn2c1nc1ccccc12		10 µM (active)
O=C(c1cnccn1)N1CCC2(CC1)CCN(C(c1ccccc1)c1ccccc1)CC2		inactive
CCOC(=O)CCN1C(=O)[C@H]2[C@H]3[C@H](O)[C@H](O)C/C(=N/OC[C@@H](O)COCc4ccco4)[C@@H]3CC[C@@H]2C1=O	40.5% [at 11.4 µM]	
COc1ccc(CNc2cc(-c3ccccc3Cl)ncn2)c(OC)c1		2 µM (active)
CN(C)c1ncc2ncc(=O)n(CCC#N)c2n1		inactive
O=C(c1cnccn1)N1CCC2(CC1)CN(C(c1ccccc1)c1ccccc1)C2		inactive
Nc1nc(-c2cc(-c3cccc4ccccc34)nc(N)n2)cc(-c2cccc3ccccc23)n1	11.9% [at 11.4 µM]	
CCOC(=O)C(C)Sc1nnc(CNC(=O)c2ccc(OC)cc2)n1C1CCCCC1 (centres undefined)		5.01 µM (active)
COc1cc(C2C(C#N)=C(N)N(Nc3ccccc3)C3=C2C(=O)CC(C)(C)C3)ccc1OCc1ccccc1 (centres undefined)		6.31 µM (active)
COc1ccc(NC(=O)N2CCC3(CC2)CCN(C(=O)c2cccn2C)CC3)cc1		inactive
Oc1ccc(Cl)cc1C=Nc1cnc2ccccc2c1	-4.43% [at 11.4 µM]	
CC1CCN(CCOc2cc(Cl)ccc2Cl)CC1		7.08 µM (active)
